What all share (test): NCI-60 one-dose screen, 48 h (100 = growth as untreated, 0 = no growth, -100 = all killed)
Common to all, as to conditions: 10 µM unless noted

Test [1] concerns HCT-15 colon.
The test system of test [2] is HT29 colon.
Test [3] deals with SNB-19 CNS.
The test system of test [4] is U251 CNS.
The test system of test [5] is PC-3 prostate.
Test [6] concerns SK-MEL-5 melanoma.
The subject of test [7] is UACC-62 melanoma.
Test [8] concerns LOX IMVI melanoma.
Test [9] deals with SK-MEL-28 melanoma.
The subject of test [10] is SK-MEL-2 melanoma.
Test [11] concerns EKVX NSCLC.
In test [12] the test system is SN12C renal.
Test [13] concerns UO-31 renal.
Test [14] concerns TK-10 renal.
Test [15] deals with ACHN renal.
Test [16] has as its system CAKI-1 renal.
Test [17] relates to A498 renal.
In test [18] the test system is CCRF-CEM leukemia.
The test system of test [19] is MOLT-4 leukemia.

The structures appear in SMILES notation. Compounds without any hit were thinned out: in the full panel of roughly 83,000, 20% have a hit.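 The endpoint reported here, percent growth, reads 100 for growth as untreated, 0 for no net growth and -100 for all cells dead.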 A number with no mark means an inactive call. The source made the active and inactive calls. How the source made its calls: active means growth percent below 10; inactive means the rest.

Results on 8 compounds are retold here after PubChem BioAssay (NCI).

Consider `CC(C)(C)n1cc(-c2ccnc(NCCCNS(=O)(=O)c3ccc(Cl)cc3)c2)c(-c2cccc(O)c2)n1`, for which the growth in test [1] is -65.3% (active); in test [2] it was -49.3% (active); in [3], 24.6%; in [4], -43.7% (active); in test [5], -0.444% (active); in test [6], -87.8% (active). Moreover, the growth in test [7] was -2.46% (active); in [8], -88.4% (active); in [9], -67.1% (active); in test [10], -64% (active); in test [11] it was 20.5%; in [12], 18.1%. Further, the growth is 11% in [13]; 43.7% in test [14]; 8.91% (active) in [15]; 19.2% in test [16]; -8.44% (active) in test [17]; 8.5% (active) in [18]. Besides, the growth in [19] was -17.3% (active).

Take `O=C(Nc1ccc(NCCN2CCOCC2)nc1)c1ccc([N+](=O)[O-])cc1`: the growth was 105% in test [1]; 101% in test [2]; 106% in [3]; 102% in test [4]; 98.5% in test [5]; 98.7% in [6]. Moreover, the growth in [7] is 94.6%; in test [8] it was 102%; in [9], 115%; in test [10], 108%; in test [11], 87.2%; in test [12], 107%. The growth in test [13] is 96.2%; in [14], 114%; in test [15], 109%; in [16], 99%; in test [17], 92.5%; in test [18], 101%. Moreover, in test [19], the growth is 118%.

Take `COc1ccc(-n2c(=S)sc3c(Cl)nc(C)nc32)c(OC)c1`: the growth was 21% in test [1]; -7.41% (active) in test [2]; 12.5% in test [3]; -39.6% (active) in test [4]; 56.5% in test [5]; 80.1% in [6]. For the same compound, the growth was 51.6% in test [7]; -81.9% (active) in test [8]; -3.3% (active) in test [9]; 23.2% in [10]; 49.3% in test [11]; 27% in test [12]. Further, the growth was -36.2% (active) in [13]; 45.7% in test [14]; 56.8% in [15]; -41.8% (active) in [16]; 110% in [17]; -1.34% (active) in test [18]. In addition, in test [19], the growth is -1.97% (active).

In the case of `S=c1[nH]nc(-c2cc3ccc2CCc2ccc(cc2)CC3)n1C1CC1`, the growth in test [1] was 96.6%; in test [2], 95.7%; in test [3] it was 95.5%; in test [4], 97.4%; in test [5] it was 95.8%; in test [6] it was 95.7%. In addition, the growth in [7] was 80.2%; in [8], 95%; in test [9], 102%; in test [10] it was 110%; in [11], 88.9%; in test [12], 94.8%. Moreover, the growth is 88.8% in test [13]; 143% in test [14]; 102% in [15]; 98.6% in test [16]; 97.8% in test [17]; 104% in [18]. In test [19], the growth was 105%.

As to `CC(C)(C)n1cc(-c2ccnc(NCCCNS(=O)(=O)c3ccc(F)cc3)c2)c(-c2cccc(O)c2)n1`, the growth in test [1] is 0.588% (active); in [2] it was 13.9%; in [3], 71.3%; in test [4], 50.5%; in test [5] it was 27.5%; in test [6], 13.3%. The growth in [7] is 59.8%; in test [8], -51.5% (active); in [9] it was 39.2%; in [10], 52.2%; in test [11], 49.8%; in test [12], 53.4%. Besides, the growth was 59.4% in [13]; 97.6% in test [14]; 38.2% in test [15]; 55% in test [16]; 59% in [17]; 35.7% in test [18]. Further, the growth in [19] is 34.2%.

Take `CCCCCCCCCCCCCCCCCCNC(=O)[C@H]1CSC(c2cccs2)N1` (some centres not stated): the growth in test [1] is 42.5%; in test [2], -35% (active); in [3] it was 27.8%; in [4], -83.8% (active); in test [5] it was 38.5%; in test [6], -66.2% (active). Moreover, the growth is -92.1% (active) in test [7]; 14.2% in test [8]; -89.7% (active) in test [9]; -86.7% (active) in test [10]; 3.9% (active) in test [11]; -84.2% (active) in test [12]. For the same compound, the growth in test [13] is 45.6%; in [14] it was 29.9%; in [15], 67.9%; in test [16], -0.0289% (active); in [17], 68.1%; in test [18], -33.4% (active). In addition, in test [19], the growth is 3.87% (active).

Regarding `S=c1[nH]nc(-c2cc3ccc2CCc2ccc(cc2)CC3)n1-c1ccccc1`, the growth in test [1] was 89.7%; in [2] it was 90.8%; in [3], 93.3%; in test [4] it was 94.5%; in test [5], 83.9%; in test [6] it was 96.5%. Besides, the growth is 76.2% in [7]; 98% in test [8]; 98.8% in test [9]; 105% in test [10]; 93.4% in test [11]; 91.4% in test [12]. Moreover, the growth is 92.9% in test [13]; -61.5% (active) in test [14]; 100% in test [15]; 87.2% in test [16]; 90.2% in test [17]; 95.8% in test [18]. Moreover, in test [19], the growth was 92.7%.

As to `COc1cccc(-c2nc3sccn3c2-c2ccnc(NCCCNS(=O)(=O)c3ccc(F)cc3)c2)c1`, the growth in test [1] was 19.4%; in [2] it was 44.4%; in [3], 62.3%; in [4], 55.5%; in test [5], 9.93% (active); in [6], -39.3% (active). The growth in [7] is -38.3% (active); in test [8] it was 23.1%; in test [9], 52.1%; in [10], 21.2%; in test [11], 36.5%; in test [12] it was 29.9%. For the same compound, the growth in [13] was 6.81% (active); in test [14] it was 80.4%; in [15], 22.6%; in test [16], 23.9%; in [17], 48.7%; in [18], 10.6%. Further, the growth in test [19] was 10.9%.
